SMILES strings stand for the structures. Hit rate of the full screen: of about 2,100 compounds, about 650 (31%) were called active. Inconclusive results (about 16%) are left out. The list shows a part of the results. A number with no mark means an inactive call. The call rests on the fitted dose curve; in most records, active means well fitted inhibition curve with a large enough effect; inconclusive means small, poorly fitted or top-dose-only effect; inactive means flat fitted curve, though single readings scatter.
Potency means the concentration at half of the fitted maximal effect.

This experiment in a line: qHTS for inhibitors of Vif-A3G interactions: Cherry picks. Further: nearly all actives have a fitted effect of over 80% in size. On activity, negative = fluorescence increase: % of control where 0% means no effect. Particulars: HeLa A3G-eYFP + Vif (tagged APOBEC3G with the HIV-1 protein that degrades it), 24 h; Potency: eYFP fluorescence increase; series mostly up to 36.9 µM; activity, negative = fluorescence increase: at the top concentration. The essentials:
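Cherry-picked compounds tested at several concentrations on A3G-eYFP/Vif HeLa cells for 24 hours; loss of Vif-driven degradation read as eYFP fluorescence by cytometric plate imaging, 488 nm excitation, 500-530 nm emission.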
For orientation: qHTS replaces the single test concentration by a dilution series.
As to `O=C(O)c1ccccc1N/N=C/c1c(Sc2nnnn2-c2ccccc2)nc2ccccn2c1=O`, the Potency was 3.53 µM (active).

For `CCN(CC)c1ccc2c(c1)OC(N)=C(C#N)C2c1cccnc1` (centres undefined), the Potency was 17.7 µM (active).

In the case of `CCOC(=O)CSC1=C(C#N)C(c2ccc(C)s2)CC(=O)N1` (centres undefined), the “activity, negative = fluorescence increase” value is -2.09%.

As to `Cc1ccc(NC(=O)CSc2n[nH]c(-c3ccccn3)n2)cc1`, the “activity, negative = fluorescence increase” value is 1.26% [at 46.1 µM].

In the case of `COc1ccc(-c2[nH]ncc2N=Nc2ccccc2)cc1`, the “activity, negative = fluorescence increase” value was -0.14%.

For the molecule `N#Cc1c(-c2ccc(F)cc2)c(-c2ccc(F)cc2)nn(CCO)c1=O`, the Potency is 12.5 µM (active).

Consider `COc1ccc(NC(=S)NN(C)C(=S)Nc2ccc(OC)cc2)cc1`, for which the “activity, negative = fluorescence increase” value is -10.7%.

On to `C/C(=N/Nc1ccc([N+](=O)[O-])cc1)c1c[nH]c2ccccc12`, for which the Potency was 8.2 µM (active).

With `O=C(O)c1ccc(NS(=O)(=O)c2cccc(C(=O)Nc3ccccc3[N+](=O)[O-])c2)cc1`, the “activity, negative = fluorescence increase” value was -3.19%.

Consider `Cc1ccc(S(=O)(=O)N2CCN(C(=O)CSC(=S)N3CCCC3)CC2)c(C)c1`, for which the “activity, negative = fluorescence increase” value is 2.82% [at 46.1 µM].

On to `Cc1cccc(C)c1OCC(=O)N/N=C/c1ccc2c(c1)OCO2`, for which the “activity, negative = fluorescence increase” value was -7.24%.

On to `O=c1[nH]c2cc(Br)cnc2nc1/C=C(\O)c1ccc(F)cc1`, for which the Potency is 13 µM (active).

In the case of `CCN(CC)c1ccc(/C=C/c2ccccn2)cc1`, the Potency is 14.6 µM (active).

`COc1ccc(Cn2c(C)nc3c(c2=O)c2nc4ccccc4nc2n3Cc2ccco2)cc1`: the Potency was 5.8 µM (active).

As for `COc1ccc(NC(=O)c2oc3ccc(S(=O)(=O)N4CCOCC4)cc3c2C)cc1`, the “activity, negative = fluorescence increase” value was -0.471%.

Consider `Cc1nc2c3cc(F)ccc3n(Cc3ccccc3F)c2s1`, for which the “activity, negative = fluorescence increase” value is -11.9%.

As to `CC(=O)Nc1ccc(S(=O)(=O)Nc2nc3ccccc3nc2Sc2nncn2C)cc1`, the “activity, negative = fluorescence increase” value was -27.3% [at 46.1 µM].

For the molecule `Cc1ccc(C(=O)NCCn2c(N)c(C#N)c3nc4ccccc4nc32)cc1`, the Potency is 23.1 µM (active).

Turning to `CC(C)(C)c1ccc(C(=O)C[n+]2cccc3cc(Cl)ccc32)cc1`, the Potency was 20.6 µM (active).

Regarding `Cc1cc(C)c(S(=O)(=O)N2CCCCC2CCNC(=O)C(=O)NCc2ccco2)c(C)c1` (centres undefined), the “activity, negative = fluorescence increase” value was -17.1%.

For `COc1ccc2nc(NC(=S)NC(=O)c3ccco3)sc2c1`, the “activity, negative = fluorescence increase” value is -2.19% [at 46.1 µM].

With `COc1cc(/C=C(\C#N)c2nc3ccccc3[nH]2)cc(Cl)c1OCc1ccccc1Cl`, the Potency is 18.4 µM (active).

On to `CCOc1ccc(S(=O)(=O)N(CC(=O)N/N=C/c2ccc(-c3ccc([N+](=O)[O-])cc3)o2)c2ccccc2)cc1`, for which the “activity, negative = fluorescence increase” value was -6.11%.

On to `COc1ccc(NC(=O)C(NC(=O)/C=C\c2ccc3c(c2)OCO3)c2ccccc2)cc1` (centres undefined), for which the “activity, negative = fluorescence increase” value is -4.24% [at 46.1 µM].

For the molecule `CCc1cc[n+](-c2nc3ccccc3nc2[N-]S(=O)(=O)c2ccc(Br)s2)cc1`, the Potency is 20.6 µM (active).

`Nc1c(C(=O)Nc2ccc(S(=O)(=O)N3CCCC3)cc2)sc2nc3ccc(OC(F)(F)F)cc3cc12`: the Potency was 20.6 µM (active).

Regarding `Cc1ccc2[nH]cc(/C=C/c3cc[n+](C)cc3)c2c1`, the Potency was 4.44 µM (active).

On to `CCc1ccc(C2=NN(S(C)(=O)=O)C(c3cccs3)C2)cc1` (centres undefined), for which the Potency is 25 µM (active).

Turning to `COc1ccc(NC(=O)C2(C)Cc3c(-c4cccc(NC(C)=O)c4)ccnc3O2)cn1` (centres undefined), the “activity, negative = fluorescence increase” value was -5.51%.

Values taken from PubChem BioAssay AID651812 (National Center for Advancing Translational Sciences (NCATS), 2012).
